Activity calls are given as the source filed them.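 Rule for the calls, unless noted: active = NADPH fluorescence slope more negative than the mean of all samples by about 3 SD, 99.7% confidence; inactive = the rest.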
Assays:
[1] = inhibitors of TNFa-induced NFkB p65 translocation, primary screen, imaging, HUVEC, MLSMR starter and 10KST1 sets (AID 438;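 active = inhibition above 20% together with a positive visual image hit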;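 note: compound added about 3h40 before a 20 min TNFalpha stimulation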;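 for inhibition: signal is the nuclear over cytoplasmic p65 intensity ratio per well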); conditions: HUVEC TNFa-induced p65 nuclear translocation; cell count: measured here: nuclei count (cytotoxicity indicator), at 2.08 µM; inhibition: at 2 µM, stronger effect = higher value, 0% TNFa-plus-vehicle, 100% no-TNFa wells
[2] = reduction of polyQ htt aggregates in cells – imaging, exon1htt(103Q)mCFP cells, high-content imaging, primary screen (AID 483;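 active = visual image review flags a hit and inhibition of aggregation exceeds 20%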;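 note: compound exposure lasted 3 days before fixation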;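 for nuclei count: percent of the per-plate median nuclei count of sample wells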); conditions: exon1htt(103Q)mCFP cell line, aggregate imaging, at 2 µM; inhibition of aggregation: stronger effect = higher value; nuclei count: measured here: cell count, toxicity
[3] = endothelial E-selectin expression blockers – imaging, HUVEC, immunofluorescence, MLSMR starter and 10KST1 sets, primary screen (AID 487;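 active = visually confirmed hit in the image check and inhibition above 20%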;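 for inhibition: signal is fraction of cell area covered by stained E-selectin grains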;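 for nuclei count: 100% = median nuclei count of all wells on the same plate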); conditions: HUVEC TNFalpha-induced E-selectin immunofluorescence imaging, at 2 µM; inhibition: stronger effect = higher value; nuclei count: measured here: cell number, toxicity
[4] = target: Voltage-gated potassium channel subunit beta-2 (Rattus norvegicus) (UniProt P62483); test: inhibitors of rat Kvbeta2 reductase activity – biochemical, NADPH fluorescence, primary screen (AID 622;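 active = fluorescence slope higher than the sample average by over 3 SD, cut at about -0.22 in these data, passing the limit was not always enough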;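 note: slope of raw intensity against log time taken from 70 to 1610 s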); conditions: recombinant KvBeta, 4-cyanobenzaldehyde reduction, at 10 µM, stronger effect = higher value
[5] = target: Voltage-gated potassium channel subunit beta-2 (Rattus norvegicus) (UniProt P62483); test: enhancers of rat Kvbeta2 NADPH turnover – biochemical, NADPH fluorescence, primary screen (AID 623); conditions: Recombinant KvBeta, NADPH fluorescence decrease slope, 10 min; at 10 µM; stronger effect = lower value;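 note: fluorescence intensity change per second fitted from 20 to 320 s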
[6] = target: Alpha-2C adrenergic receptor (Homo sapiens) (UniProt P18825); test: compounds altering alpha2C-coupled GIRK flux – cell-based, HEK293 alpha2C/GIRK1/2, thallium flux, primary screen (AID 624;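 active = fluorescence slope after compound addition differing from the mean of all screened samples at 99.7% confidence, in either direction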;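 note: slope of fluorescence ratio to pre-addition baseline per second over 15 to 24 s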); conditions: thallium flux BTC fluorescence, at 10 µM, actives lie on both sides
[7] = blockers of RIG-like receptor reporter activation – cell-based, Sendai virus stimulus, luciferase, 10K MLSCN set, TLR/RLR signaling modifier project, primary screen (AID 602276;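 active = inhibition at or above 50% at 10 µM; inactive = inhibition below 50%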;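 note: firefly luciferase from ISG56 promoter only with Renilla not read in this screen; 0% = Sendai virus plus DMSO and 100% = medium plus DMSO without virus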); conditions: HEK293 RL24 IRF3 luciferase reporter, at 10 µM, stronger effect = higher value
[8] = TLR3 IRF3 reporter activation blockers – cell-based, poly I:C stimulus, luciferase, 10K MLSCN set, primary screen (AID 602277;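 active = inhibition of the reporter signal at or above 50%; inactive = inhibition below 50%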); conditions: HEK293-TLR3 RL24 IRF3 luciferase reporter, at 10 µM, stronger effect = higher value

Chain of Alpha-2C adrenergic receptor (Homo sapiens) (P18825 whole entry, looked up): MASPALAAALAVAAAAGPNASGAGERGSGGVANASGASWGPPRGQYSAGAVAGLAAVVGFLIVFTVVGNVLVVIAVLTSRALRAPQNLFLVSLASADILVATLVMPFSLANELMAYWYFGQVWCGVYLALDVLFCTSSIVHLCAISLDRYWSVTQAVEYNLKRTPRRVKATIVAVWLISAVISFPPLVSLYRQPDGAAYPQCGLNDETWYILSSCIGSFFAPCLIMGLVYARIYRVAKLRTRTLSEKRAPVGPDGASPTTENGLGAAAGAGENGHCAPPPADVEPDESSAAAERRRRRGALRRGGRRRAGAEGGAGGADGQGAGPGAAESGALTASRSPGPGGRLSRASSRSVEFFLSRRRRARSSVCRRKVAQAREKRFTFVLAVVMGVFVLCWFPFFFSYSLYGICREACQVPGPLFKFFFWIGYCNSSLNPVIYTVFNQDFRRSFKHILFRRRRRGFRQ
Chain of Voltage-gated potassium channel subunit beta-2 (Rattus norvegicus) (P62483 whole entry, looked up): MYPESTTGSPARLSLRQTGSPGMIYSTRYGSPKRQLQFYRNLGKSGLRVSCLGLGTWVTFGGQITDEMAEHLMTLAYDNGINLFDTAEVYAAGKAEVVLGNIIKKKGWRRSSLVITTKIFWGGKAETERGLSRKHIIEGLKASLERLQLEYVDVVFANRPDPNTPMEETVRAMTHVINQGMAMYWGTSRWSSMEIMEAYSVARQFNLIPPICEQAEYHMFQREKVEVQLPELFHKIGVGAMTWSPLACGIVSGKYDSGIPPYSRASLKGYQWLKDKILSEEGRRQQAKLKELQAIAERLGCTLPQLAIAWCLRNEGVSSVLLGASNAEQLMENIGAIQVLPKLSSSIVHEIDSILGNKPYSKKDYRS

Row | SMILES | cell count [1] | inhibition [1] | inhibition of aggregation [2] | nuclei count [2] [%] | inhibition [3] | nuclei count [3] [%] | fluorescence slope [4] | NADPH fluorescence slope [5] | slope [6] | inhibition [7] | inhibition [8]
1 | Cc1nc(C)c(C(=O)C2=C(O)C(=O)N(CCCn3ccnc3)C2c2ccccc2)s1 (stereo not drawn) | 481 | 4% (inactive) | 11.4% (inactive) | 89 | 39.5% (inactive) | 88.2 | -0.394 (inactive) | 1.3e-05 (inactive) | 0.00668 (inactive) | -7.2% (inactive) | -4.54% (inactive)
2 | C/C(=N\O)C(=O)NCc1ccccn1 | 290 | 0.5% (inactive) | 4.5% (inactive) | 108 | -55.3% (inactive) | 104 | -0.431 (inactive) | 1.8e-05 (inactive) | 0.00348 (inactive) | -4.43% (inactive) | -25.9% (inactive)
3 | CCCC(=O)Nc1ccccc1-c1nnn(CC(=O)Nc2ccc(OCC)cc2)n1 | 369 | 3% (inactive) | -6.8% (inactive) | 97.4 | -7.5% (inactive) | 94.3 | -0.444 (inactive) | -0.000123 (inactive) | 0.00619 (inactive) | 12.2% (inactive) | 9.95% (inactive)
4 | CCCCCCOC(=O)C(C#N)c1nc2ccccc2nc1N1CCCCC1 (stereo not drawn) | 513 | 5.7% (inactive) | 6.3% (inactive) | 89.3 | -28.3% (inactive) | 137 | -0.393 (inactive) | 3.7e-05 (inactive) | 0.00357 (inactive) | 6.89% (inactive) | 23.9% (inactive)
5 | COc1ccc(-c2cc3c(=O)n(CC(=O)NC4CCN(Cc5ccccc5)CC4)ncn3n2)cc1 | 296 | 2.8% (inactive) | 0.5% (inactive) | 91.9 | 2.5% (inactive) | 90.8 | -0.404 (inactive) | -4.1e-05 (inactive) | 0.00479 (inactive) | -14.7% (inactive) | -13.3% (inactive)
6 | CN(C)CCCn1c(N)c(C#N)c2nc(C#N)c(C#N)nc21 | 735 | -14.6% (inactive) | 0% (inactive) | 128 | -55.1% (inactive) | 106 | -0.0856 (active) | -1.8e-05 (inactive) | 0.00617 (inactive) | 48.9% (inactive) | 79.3% (active)
7 | N[C@@H](Cc1ccccc1)c1nnc2sc(SCc3ccccc3)nn12 | 444 | -5.5% (inactive) | -1.7% (inactive) | 84.8 | -15.7% (inactive) | 114 | -0.43 (inactive) | -1.6e-06 (inactive) | 0.00539 (inactive) | 10.2% (inactive) | 98.1% (active)
8 | c1ccc(-c2cnc(CSc3ncnc4sccc34)o2)cc1 | 308 | 2.9% (inactive) | 27.8% (inactive) | 86.4 | -7.2% (inactive) | 109 | -0.272 (inactive) | -1.7e-05 (inactive) | 0.00879 (inactive) | -9.6% (inactive) | -51.1% (inactive)
9 | CC(=O)NCCc1nc2ccccc2[nH]1 | 736 | -4.3% (inactive) | -14% (inactive) | 114 | -6.5% (inactive) | 106 | -0.553 (inactive) | -2.7e-05 (inactive) | 0.00636 (inactive) | 12.7% (inactive) | 33.6% (inactive)
10 | CCC(CC)C(=O)Nc1cccc(C(=O)NCc2ccco2)c1 | 295 | 2.3% (inactive) | -17.4% (inactive) | 107 | -100% (inactive) | 138 | -0.428 (inactive) | -1.2e-05 (inactive) | 0.00559 (inactive) | -5.68% (inactive) | -18.7% (inactive)
11 | Cc1cnn(Cc2ccccc2)c1N | 638 | 2.3% (inactive) | -4.6% (inactive) | 105 | 25.6% (inactive) | 100 | -0.6 (inactive) | -3.5e-05 (inactive) | 0.00669 (inactive) | 14.7% (inactive) | 21.3% (inactive)
12 | O=C(OCn1nnc2ccccc2c1=O)C1CCN(S(=O)(=O)c2cccs2)CC1 | 479 | 8.9% (inactive) | -8.9% (inactive) | 103 | 13.8% (inactive) | 105 | -0.356 (inactive) | 9.4e-06 (inactive) | 0.00571 (inactive) | -1.19% (inactive) | 2% (inactive)
13 | FC(F)(F)c1cc(-c2ccccc2)nc(N2CCCCC2)n1 | 286 | 3.3% (inactive) | 3.7% (inactive) | 100 | -8.9% (inactive) | 105 | -0.578 (inactive) | -3.3e-05 (inactive) | 0.00434 (inactive) | 12.9% (inactive) | 12.8% (inactive)
14 | Cc1ccnc(NC(=O)CCC(=O)N(CC(=O)NC(C)(C)C)C2CCCC2)c1 | 603 | 1.7% (inactive) | -6.2% (inactive) | 113 | -105% (inactive) | 89.5 | -0.638 (inactive) | -1.4e-05 (inactive) | 0.00587 (inactive) | 9.05% (inactive) | 9.79% (inactive)
15 | COc1ccc(NC(=O)CSc2nnc(Cc3cccn3C)n2-c2ccc(F)cc2)cc1OC | 541 | -1.3% (inactive) | -0.2% (inactive) | 92.7 | -59.2% (inactive) | 118 | -0.588 (inactive) | -2.4e-05 (inactive) | 0.00584 (inactive) | 12.2% (inactive) | 27.1% (inactive)
16 | Cc1cc(NC(=O)CCOc2ccccc2)no1 | 403 | -11.8% (inactive) | -20.8% (inactive) | 113 | 35.5% (inactive) | 64.3 | -0.455 (inactive) | -5e-05 (inactive) | 0.00305 (inactive) | 6.04% (inactive) | 23.9% (inactive)
17 | O=S(=O)(NC1CCCCC1NS(=O)(=O)c1ccc(F)cc1)c1ccc(F)cc1 (stereo not drawn) | 334 | 5.3% (inactive) | -1.8% (inactive) | 101 | 5.1% (inactive) | 112 | -0.503 (inactive) | -3.7e-06 (inactive) | 0.00507 (inactive) | 21.4% (inactive) | 26.6% (inactive)
18 | Cn1c(=O)c2c(nc(NCCCO)n2CCc2ccccc2)n(C)c1=O | 422 | 9.7% (inactive) | -11.3% (inactive) | 105 | -27.9% (inactive) | 103 | -0.506 (inactive) | 4.3e-05 (inactive) | 0.00351 (inactive) | -9.22% (inactive) | 4.62% (inactive)
19 | CCOC(=O)c1c(NC(=O)c2ccn(CC)n2)sc2c1CCCC2 | 680 | -10.9% (inactive) | -3.6% (inactive) | 97.6 | -71.6% (inactive) | 114 | -0.123 (inactive) | -1.5e-06 (inactive) | 0.00291 (inactive) | 3.28% (inactive) | -1.94% (inactive)
20 | COc1ccc(N2CCN(c3oc(COc4ccccc4Cl)nc3C#N)CC2)cc1 | 451 | 14.6% (inactive) | 5.4% (inactive) | 95.5 | -33.4% (inactive) | 104 | -0.438 (inactive) | -0.000162 (inactive) | 0.00642 (inactive) | 2.05% (inactive) | 15.7% (inactive)
21 | O=C(NC1=NCCS1)c1nc(-c2ccccc2)n(-c2ccccc2)n1 | 495 | 4.7% (inactive) | 1% (inactive) | 109 | -60.7% (inactive) | 113 | -0.405 (inactive) | -4.9e-05 (inactive) | 0.00535 (inactive) | 8.38% (inactive) | 11.1% (inactive)
22 | O=C(c1ccccc1)N1CCN(Cc2ccccc2Br)CC1 | 234 | -2.5% (inactive) | 23.9% (inactive) | 77.4 | -25.8% (inactive) | 96.1 | -0.428 (inactive) | -4.5e-05 (inactive) | 0.00425 (inactive) | 9.36% (inactive) | 4.59% (inactive)
23 | O=C(Nc1ccncc1)c1cccc(F)c1 | 559 | -6.9% (inactive) | -1.2% (inactive) | 95.4 | -13.5% (inactive) | 68.8 | -0.375 (inactive) | -4.9e-05 (inactive) | 0.00567 (inactive) | 12.9% (inactive) | 13.8% (inactive)
24 | CC(C)Oc1cc2oc(=O)c3c(c2cc1Cl)CCC3 | 385 | 0.8% (inactive) | -21.6% (inactive) | 56.6 | -10.2% (inactive) | 96.1 | -0.445 (inactive) | 2.2e-05 (inactive) | 0.00687 (inactive) | -1.44% (inactive) | -17.4% (inactive)
25 | CC(=O)N1CCN(Cc2ccc(Br)s2)CC1 | 362 | -3.4% (inactive) | 2% (inactive) | 114 | -10.6% (inactive) | 106 | -0.442 (inactive) | -1.9e-05 (inactive) | 0.00639 (inactive) | 13.6% (inactive) | 20.9% (inactive)
26 | c1ccc(Cc2ccc(OCCn3cncn3)cc2)cc1 | 755 | -5.6% (inactive) | -15.5% (inactive) | 102 | -68.7% (inactive) | 108 | -0.477 (inactive) | 1.2e-05 (inactive) | 0.00592 (inactive) | -18.4% (inactive) | -0.13% (inactive)
27 | CCOC(=O)N1CCN(C(=O)c2c(-c3ccccc3)noc2C)CC1 | 816 | 0% (inactive) | -5.9% (inactive) | 107 | -27.3% (inactive) | 106 | -0.421 (inactive) | -4.8e-05 (inactive) | 0.00537 (inactive) | 14% (inactive) | 31.9% (inactive)
28 | CC(=O)C(Sc1ncnc2c1nnn2-c1ccc(F)cc1)C(=O)N(C)C (stereo not drawn) | 464 | -2.2% (inactive) | 2.3% (inactive) | 89.3 | -51.7% (inactive) | 114 | -0.492 (inactive) | -1.7e-05 (inactive) | 0.00752 (inactive) | -3.3% (inactive) | -23.2% (inactive)

Reference: PubChem BioAssay
